Results filed as inconclusive are left out. Active and inactive are the calls of the source. The calls were made as follows, unless noted: active = hit-call score of the fitted dose curve at least 0.9, where 1 is the maximum; inconclusive = response in the unintended direction; inactive = score below 0.9.
What was measured:
[1] = CCTE_Shafer_MEA_dev_firing_rate_mean: CCTE's Neural Network Formation Assay for Mean Firing Rate, Shafer Lab (AID 2284031; active = hit-call score of the fitted dose curve at least 0.9, where 1 is the maximum; inactive = score below 0.9)
How it was run: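 Steps: seed rat cortical cells (1.5 x 10^5/well) with laminin on PEI-coated MEA; dose day 0; record DIV 5/7/9/12, full media and compound exchange after DIV 5 and 9 recordings; compute well-mean firing rate AUC.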

[2] = CCTE_Shafer_MEA_dev_per_burst_spike_percent: CCTE's Neural Network Formation Assay for Percent of Spikes in a Burst, Shafer Lab (AID 2284032; active = hit-call score of the fitted dose curve at least 0.9, where 1 is the maximum; inactive = score below 0.9)
How it was run: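 Value is trapezoidal AUC over recordings on days 5, 7, 9 and 12 of the well-mean fraction of spikes falling in single-electrode bursts; rat cortical cultures exposed continuously from plating, treatment renewed DIV 5 and 9, fitted downward against DMSO.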

[3] = CCTE_Shafer_MEA_dev_active_electrodes_number: CCTE's Neural Network Formation Assay for Number of Active Electrodes, Shafer Lab (AID 2284040)
How it was run: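 Counts electrodes per well firing at least 5 spikes/min, recorded on days 5, 7, 9 and 12 in rat cortical cultures dosed continuously from plating (treatment refreshed DIV 5, 9). Value is the area under the curve over recordings, fitted downward relative to DMSO.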

[4] = CCTE_Shafer_MEA_dev_burst_rate: CCTE's Neural Network Formation Assay for Burst Rate, Shafer Lab (AID 2284042; active = hit-call score of the fitted dose curve at least 0.9, where 1 is the maximum; inactive = score below 0.9)
How it was run: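 Cells plated, treated day 0; recorded DIV 5, 7, 9, 12; fed and re-treated DIV 5, 9. Endpoint: bursts per recording time, active-electrode well mean, trapezoidal AUC, fitted in decreasing direction against DMSO baseline.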

[5] = CCTE_Shafer_MEA_dev_bursting_electrodes_number: CCTE's Neural Network Formation Assay for Number of Bursting Electrodes, Shafer Lab (AID 2284043)
How it was run: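 Counted: electrodes with burst rate ≥1 per 2 min in each well. Cells: primary rat cortex, 1.5 x 10^5/well, on 16-electrode MEA wells. Exposure: DIV 0–12, compound renewed DIV 5 and 9. Recording days 5, 7, 9, 12; AUC vs DMSO baseline.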

[6] = CCTE_Shafer_MEA_dev_per_burst_interspike_interval: CCTE's Neural Network Formation Assay for Burst Interspike Interval, Shafer Lab (AID 2284044; active = hit-call score of the fitted dose curve at least 0.9, where 1 is the maximum; inactive = score below 0.9)
How it was run: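 Spontaneous activity of maturing rat cortical networks is recorded on DIV 5, 7, 9 and 12 under chronic compound exposure beginning at plating. Endpoint: burst interspike interval well-mean, collapsed into trapezoidal AUC and fitted in the negative direction relative to DMSO.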

[7] = CCTE_Shafer_MEA_dev_burst_duration_mean: CCTE's Neural Network Formation Assay for Mean Burst Duration, Shafer Lab (AID 2284045; active = hit-call score of the fitted dose curve at least 0.9, where 1 is the maximum; inactive = score below 0.9)
How it was run: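 Network-formation assay in primary rat cortical neurons; treatment spans twelve days of development. Mean burst duration per well is integrated by trapezoidal AUC and fitted in the loss-of-signal direction against DMSO baseline.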

[8] = CCTE_Shafer_MEA_dev_interburst_interval_mean: CCTE's Neural Network Formation Assay for Mean Interburst Interval, Shafer Lab (AID 2284046; active = hit-call score of the fitted dose curve at least 0.9, where 1 is the maximum; inactive = score below 0.9;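 also: well-mean interburst interval of bursting electrodes as AUC over four recording days; curve fitted for decrease in interburst interval relative to DMSO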)
How it was run: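 Developing rat cortical networks on 48-well MEAs receive compound from the day of plating. Burst intervals from each active electrode are averaged per well, and AUC over the recording days is fitted in the negative direction against DMSO.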

[9] = CCTE_Shafer_MEA_dev_inter_network_spike_interval_mean: CCTE's Neural Network Formation Assay for Mean Inter-network Spike Interval, Shafer Lab (AID 2284047; active = hit-call score of the fitted dose curve at least 0.9, where 1 is the maximum; inactive = score below 0.9)
How it was run: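 Rat cortical cultures, 1.5 x 10^5 cells/well on 48-well MEA plates; continuous exposure days 0–12, medium and compound refreshed DIV 5, 9. Mean time between consecutive network-spike peaks; AUC across DIV 5/7/9/12; DMSO baseline, negative fitting direction.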

[10] = CCTE_Shafer_MEA_dev_network_spike_number: CCTE's Neural Network Formation Assay for Number of Network Spikes, Shafer Lab (AID 2284048; active = hit-call score of the fitted dose curve at least 0.9, where 1 is the maximum; inactive = score below 0.9;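 also: synchronized bursts across electrodes counted on days 5 7 9 12 and integrated as AUC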)
How it was run: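 Extracellular recordings from 16-electrode wells track network formation in rat cortical cultures under continuous treatment from plating. The endpoint is network spike number, expressed as AUC across DIV 5–12 relative to DMSO vehicle.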

[11] = CCTE_Shafer_MEA_dev_network_spike_peak: CCTE's Neural Network Formation Assay for Mean Number of Electrodes in Network Spike, Shafer Lab (AID 2284049; active = hit-call score of the fitted dose curve at least 0.9, where 1 is the maximum; inactive = score below 0.9)
How it was run: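 Continuous 12-day exposure of rat cortical cultures, starting at plating, on MEA plates. Endpoint: electrodes participating in network-spike peaks, AUC across DIV 5–12, DMSO as negative control.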

[12] = CCTE_Shafer_MEA_dev_spike_duration_mean: CCTE's Neural Network Formation Assay for Mean Spike Duration, Shafer Lab (AID 2284051; active = hit-call score of the fitted dose curve at least 0.9, where 1 is the maximum; inactive = score below 0.9;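 also: mean network spike duration pooled as area under curve over DIV 5 to 12 recordings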)
How it was run: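 Readout is the average length of network spikes, clustered firing across electrodes, summed over DIV 5, 7, 9 and 12 as area under the curve. Neurons from rat cortex developed networks on MEA plates under continuous 12-day exposure.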

[13] = CCTE_Shafer_MEA_dev_network_spike_duration_std: CCTE's Neural Network Formation Assay for Standard Deviation of Network Spike Duration, Shafer Lab (AID 2284052; active = hit-call score of the fitted dose curve at least 0.9, where 1 is the maximum; inactive = score below 0.9;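 also: area under curve of spike duration SD across recording days 5 to 12; hits are decreases in network spike duration SD versus DMSO vehicle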)
How it was run: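 Read-out is the trapezoidal area-under-the-curve across recordings made on days 5, 7, 9 and 12, fitted in the negative direction against DMSO baseline. Neurons were primary rat cortical cells treated from day 0, with treatment renewed at each feed.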

[14] = CCTE_Shafer_MEA_dev_per_network_spike_spike_number_mean: CCTE's Neural Network Formation Assay for Mean Number of Spikes in a Network Spike, Shafer Lab (AID 2284053; active = hit-call score of the fitted dose curve at least 0.9, where 1 is the maximum; inactive = score below 0.9)
How it was run: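 Continuous twelve-day exposure of developing rat cortical networks grown over 16 microelectrodes per well; spontaneous firing is captured at four time points, and the per-network-spike spike number is integrated over development by trapezoidal AUC.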

[15] = CCTE_Deisenroth_AIME_384WELL_CTox_Active: Cytotoxicity Assessment (CTOX) in CCTE's 384-well Estrogen Receptor Transactivation Assay with AIME metabolic competence (metabolism positive), Deisenroth Lab (AID 2284037);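 also: chemicals first conditioned 2 h by alginate-bound induced rat liver S9 before cells; activity means signal loss indicating cell death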
How it was run: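 VM7Luc4E2 breast cells received medium pre-incubated 2 h with chemical over alginate microspheres holding induced male Sprague Dawley rat liver S9; viability read 24 h later by protease-substrate fluorescence. Loss of signal, bidirectional fit, 0.002–200 uM.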

[16] = molecular target: Estrogen receptor (Homo sapiens) (UniProt P03372); experiment: CCTE_Deisenroth_AIME_384WELL_LUC_Inactive: CCTE's 384-well Estrogen Receptor Transactivation Assay without AIME metabolic competence (ERTA luciferase; metabolism negative), Deisenroth Lab (AID 2284038);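 also: hits raise estrogen receptor luciferase signal so potencies reflect agonists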
Chain of Estrogen receptor (Homo sapiens) (P03372 whole entry, looked up): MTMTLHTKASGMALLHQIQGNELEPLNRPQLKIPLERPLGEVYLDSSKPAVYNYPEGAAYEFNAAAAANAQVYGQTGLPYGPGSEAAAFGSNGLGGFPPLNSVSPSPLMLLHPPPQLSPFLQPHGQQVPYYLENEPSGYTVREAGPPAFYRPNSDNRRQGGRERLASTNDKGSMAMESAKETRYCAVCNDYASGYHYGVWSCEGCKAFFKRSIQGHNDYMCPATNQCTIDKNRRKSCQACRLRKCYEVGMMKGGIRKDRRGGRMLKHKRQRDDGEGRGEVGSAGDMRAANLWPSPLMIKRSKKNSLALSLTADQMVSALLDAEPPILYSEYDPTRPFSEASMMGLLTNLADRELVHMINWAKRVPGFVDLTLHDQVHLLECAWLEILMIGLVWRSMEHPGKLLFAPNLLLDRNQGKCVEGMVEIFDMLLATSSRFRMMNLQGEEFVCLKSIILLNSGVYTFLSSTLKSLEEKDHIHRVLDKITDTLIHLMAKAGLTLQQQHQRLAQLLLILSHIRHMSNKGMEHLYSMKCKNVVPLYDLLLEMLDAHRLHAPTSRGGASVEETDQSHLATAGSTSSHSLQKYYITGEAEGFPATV
How it was run: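 VM7Luc4E2 ER transactivation, luciferase bioluminescence after 24 h, using medium pre-incubated 2 h with S9-free alginate microspheres. Concentrations 0.002–200 uM; gain of signal fitted relative to 17beta-estradiol.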

[17] = CCTE_Deisenroth_AIME_384WELL_CTox_Inactive: Cytotoxicity Assessment (CTOX) in CCTE's 384-well Estrogen Receptor Transactivation Assay without AIME metabolic competence (metabolism negative), Deisenroth Lab (AID 2284039);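 also: cell viability via live-cell protease substrate cleaved to fluorescent probe; cells exposed 24 h to medium preincubated 2 h with alginate-water beads without S9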
How it was run: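 Metabolism-negative arm: chemicals (10-point, 0.002 - 200 uM) preincubated 2 h with alginate-water lids, medium moved onto VM7Luc4E2 cells for 24 h. Fluorescent live-cell protease readout; bidirectional curve fit.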

[18] = molecular target: Estrogen receptor (Homo sapiens) (UniProt P03372); experiment: CCTE_Deisenroth_AIME_384WELL_LUC_Shift: CCTE's 384-well Estrogen Receptor Transactivation Assay with AIME metabolic competence data shift (ERTA luciferase; difference in metabolism positive and negative), Deisenroth Lab (AID 2284041; active = hit-call score of the fitted dose curve at least 0.9, where 1 is the maximum; inactive = score below 0.9;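 also: shift is response with S9 minus without S9 so positive means metabolism raised ER signal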)
How it was run: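 Here, parent compounds undergo 2 h phase I metabolism by PB/BNF-induced rat S9 before 24 h transactivation in VM7Luc4E2 cells; the curve models S9-positive minus S9-negative response over a 10-point series.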

DIO2 (gene 1734) = experiment: CCTE_GLTED_hDIO2: CCTE's human Deiodinase 2 (DIO2) Inhibition Assay, Great Lakes Toxicology and Ecology Division (GLTED) Lab (AID 2284050)
How it was run: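 Inhibition is judged by reduced iodide release: uninhibited human DIO2 frees iodide from substrate over 3 h, measured afterward by Sandell-Kolthoff colorimetry. Iodinated chemicals or nitrite, iron and thiocyanate may interfere.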

O=C1O[C@H]([C@@H](O)CO)C(O)=C1O
outcome [1]: inactive | outcome [2]: inactive | outcome [3]: inactive | outcome [4]: inactive | outcome [5]: inactive | outcome [6]: inactive | outcome [7]: inactive | outcome [8]: inactive | outcome [9]: inactive | outcome [10]: inactive | outcome [11]: inactive | outcome [12]: inactive | outcome [13]: inactive | outcome [14]: inactive

CCN(CC)C(=O)c1cc(S(=O)(=O)Cc2ccccc2)c(N2CCC(c3ccccc3)CC2)cc1N(CC)CCN(C)C
outcome [15]: inactive | outcome [16]: inactive | outcome [17]: inactive | outcome [18]: inactive | AC50 (DIO2 (gene 1734)): 37 µM (active)

O=c1[nH]sc2ccccc12
outcome [15]: inactive | outcome [16]: inactive | outcome [18]: inactive

CCCCCCCCOC(=O)c1cc(O)c(O)c(O)c1
AC50 [15]: 158 µM (active) | outcome [16]: inactive | AC50 [17]: 19.8 µM (active) | outcome [18]: inactive | AC50 (DIO2 (gene 1734)): 143 µM (active)

O=C(Nc1ccc(Cl)cc1)Nc1ccc(Cl)c(Cl)c1
AC50 [15]: 19.8 µM (active) | outcome [16]: inactive | AC50 [17]: 0.393 µM (active) | outcome [18]: inactive

CC(C)(C)c1csc(-c2cc3cc(OCc4ccccc4CC(=O)O)ccc3o2)n1
AC50 (DIO2 (gene 1734)): 120 µM (active)

Cc1ncc(CO)c(CO)c1O
outcome [15]: inactive | outcome [17]: inactive

NC(=O)c1nc(-c2cccc(-c3cc(F)ccc3OCC(F)(F)C(F)(F)F)c2)n[nH]1
AC50 (DIO2 (gene 1734)): 100 µM (active)

CC1(C)NC(=O)N(c2ccc([N+](=O)[O-])c(C(F)(F)F)c2)C1=O
outcome [15]: inactive | outcome [17]: inactive

CN(C)C(=O)C1(N2CCCCC2)CCN(CC[C@@]2(c3ccc(Cl)c(Cl)c3)CN(C(=O)c3ccccc3)CCO2)CC1
AC50 (DIO2 (gene 1734)): 73.9 µM (active)

CN(C[C@@H](CC[N+]12CCC(C3CCCCC3)(CC1)CC2)c1ccc(Cl)c(Cl)c1)C(=O)c1cc(C(F)(F)F)cc(C(F)(F)F)c1
AC50 (DIO2 (gene 1734)): 37.8 µM (active)

CCOC(=O)O[C@H](C)OC(=O)c1ccc2c(c1)cc(C(=O)NC1CCN(C(C)C)CC1)n2Cc1cc(-c2ccc(Cl)s2)on1
AC50 (DIO2 (gene 1734)): 45.2 µM (active)

CCCCCCCCCCCCO
outcome (DIO2 (gene 1734)): inactive

COc1cccc([C@H](O)C2CCN(CCc3ccc(F)cc3)CC2)c1OC
outcome [16]: inactive | outcome [18]: inactive

CN1C(=O)N(c2ccccc2Br)Cc2cnc(Nc3ccc4c(c3)OCC(CO)O4)nc21 (stereo not drawn)
outcome (DIO2 (gene 1734)): inactive

COCC(C)OCC(C)OCC(C)O (stereo not drawn)
outcome [16]: inactive | outcome [18]: inactive

O=CCCCC=O
AC50 (DIO2 (gene 1734)): 91.3 µM (active)

C[C@]12CC[C@@H]3c4ccc(O)cc4CC[C@H]3[C@@H]1CC[C@H]2O
outcome [17]: inactive

OC12N=C(c3ccccc3)SC1Cc1cc(Cl)ccc12 (stereo not drawn)
outcome [16]: inactive | AC50 [18]: 3.82 µM (active) | AC50 (DIO2 (gene 1734)): 72.5 µM (active)

Oc1ccc2ccccc2c1
outcome [15]: inactive | outcome [17]: inactive

CO[C@H]1/C=C/O[C@@]2(C)Oc3c(C)c(O)c4c(O)c(c(/C=N/N5CCN(C)CC5)c(O)c4c3C2=O)NC(=O)/C(C)=C\C=C\[C@H](C)[C@H](O)[C@@H](C)[C@@H](O)[C@@H](C)[C@H](OC(C)=O)[C@@H]1C
AC50 [15]: 41.3 µM (active) | AC50 [17]: 63.7 µM (active)

CN(C)c1ccc(C(=C2C=CC(=[N+](C)C)C=C2)c2ccc(N(C)C)cc2)cc1
AC50 (DIO2 (gene 1734)): 134 µM (active)

NCc1cccc(C2CCN(C(=O)c3ccc(C#Cc4ccccc4F)o3)CC2)c1
AC50 (DIO2 (gene 1734)): 30.6 µM (active)

CCCCCCCCN(C)CCCCCCCC
outcome [16]: inactive | outcome [18]: inactive

CC(O)CC(C)(C)O (stereo not drawn)
outcome [15]: inactive | outcome [17]: inactive

CC[C@H](NC(=O)c1cc(F)ccc1NS(=O)(=O)c1cccc2cccnc12)c1ccccc1
outcome [15]: inactive | outcome [17]: inactive | outcome [18]: inactive

CCCCCCCCCCCC[N+](C)(C)C
AC50 (DIO2 (gene 1734)): 96.4 µM (active)

Cc1cn([C@H]2C[C@H](N=[N+]=[N-])[C@@H](CO)O2)c(=O)[nH]c1=O
outcome [16]: inactive | outcome [17]: inactive | outcome [18]: inactive

— PubChem BioAssay (EPA / NIEHS)
